The target of assay [1] is T1, Ephrin type-B receptor 1 (Homo sapiens) (UniProt P54762).
T1 sequence (whole entry): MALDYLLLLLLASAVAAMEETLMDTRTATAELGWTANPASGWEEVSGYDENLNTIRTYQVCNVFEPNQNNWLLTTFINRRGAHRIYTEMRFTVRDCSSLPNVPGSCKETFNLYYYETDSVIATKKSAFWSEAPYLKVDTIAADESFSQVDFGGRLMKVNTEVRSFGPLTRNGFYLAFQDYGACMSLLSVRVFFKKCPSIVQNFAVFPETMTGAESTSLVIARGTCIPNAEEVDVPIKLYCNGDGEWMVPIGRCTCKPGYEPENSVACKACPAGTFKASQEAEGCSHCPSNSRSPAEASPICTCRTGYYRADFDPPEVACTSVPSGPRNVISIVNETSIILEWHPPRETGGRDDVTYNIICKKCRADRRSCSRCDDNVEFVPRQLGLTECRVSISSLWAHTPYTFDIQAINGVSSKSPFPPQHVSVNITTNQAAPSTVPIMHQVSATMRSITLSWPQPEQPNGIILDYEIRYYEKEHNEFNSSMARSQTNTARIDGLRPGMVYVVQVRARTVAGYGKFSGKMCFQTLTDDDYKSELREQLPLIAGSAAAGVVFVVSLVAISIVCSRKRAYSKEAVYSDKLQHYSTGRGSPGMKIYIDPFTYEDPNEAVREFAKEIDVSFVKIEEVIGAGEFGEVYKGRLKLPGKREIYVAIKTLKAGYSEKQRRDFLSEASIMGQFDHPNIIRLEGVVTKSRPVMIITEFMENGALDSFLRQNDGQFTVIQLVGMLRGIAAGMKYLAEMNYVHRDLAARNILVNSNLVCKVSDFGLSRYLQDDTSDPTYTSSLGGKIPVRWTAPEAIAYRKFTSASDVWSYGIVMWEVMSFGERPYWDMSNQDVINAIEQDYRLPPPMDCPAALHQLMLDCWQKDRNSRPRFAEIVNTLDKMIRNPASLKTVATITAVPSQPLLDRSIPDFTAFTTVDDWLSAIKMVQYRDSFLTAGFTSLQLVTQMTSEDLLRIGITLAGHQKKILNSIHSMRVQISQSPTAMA
The note with it: at 10 µM.

In assay [2] the target is T2, Ephrin type-B receptor 2 (Homo sapiens) (UniProt P29323).
T2 sequence (whole entry): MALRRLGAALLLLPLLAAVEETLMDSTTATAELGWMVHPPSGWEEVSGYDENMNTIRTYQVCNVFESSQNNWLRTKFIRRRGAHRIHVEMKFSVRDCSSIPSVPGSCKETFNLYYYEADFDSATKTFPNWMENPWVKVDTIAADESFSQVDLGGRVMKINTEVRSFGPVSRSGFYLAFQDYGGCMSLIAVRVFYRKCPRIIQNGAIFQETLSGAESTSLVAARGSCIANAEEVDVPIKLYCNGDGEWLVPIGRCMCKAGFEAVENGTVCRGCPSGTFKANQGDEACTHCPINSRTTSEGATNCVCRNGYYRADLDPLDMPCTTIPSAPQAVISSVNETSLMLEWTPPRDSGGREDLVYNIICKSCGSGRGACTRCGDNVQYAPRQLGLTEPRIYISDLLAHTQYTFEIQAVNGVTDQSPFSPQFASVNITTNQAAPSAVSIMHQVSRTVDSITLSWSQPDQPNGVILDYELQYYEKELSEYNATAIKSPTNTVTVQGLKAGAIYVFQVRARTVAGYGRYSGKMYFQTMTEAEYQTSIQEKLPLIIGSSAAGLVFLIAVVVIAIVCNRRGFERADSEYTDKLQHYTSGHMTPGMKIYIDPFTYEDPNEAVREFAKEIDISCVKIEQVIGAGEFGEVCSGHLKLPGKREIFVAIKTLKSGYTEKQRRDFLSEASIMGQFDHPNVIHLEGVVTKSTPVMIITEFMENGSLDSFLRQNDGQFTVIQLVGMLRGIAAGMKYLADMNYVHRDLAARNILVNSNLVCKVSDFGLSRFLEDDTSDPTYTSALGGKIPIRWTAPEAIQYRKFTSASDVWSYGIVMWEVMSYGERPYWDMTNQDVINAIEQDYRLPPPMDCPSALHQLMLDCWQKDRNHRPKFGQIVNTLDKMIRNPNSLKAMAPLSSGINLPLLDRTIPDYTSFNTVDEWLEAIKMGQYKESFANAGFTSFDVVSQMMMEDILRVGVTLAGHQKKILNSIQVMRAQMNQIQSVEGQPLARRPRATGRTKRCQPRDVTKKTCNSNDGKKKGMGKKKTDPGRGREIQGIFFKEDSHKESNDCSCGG
Conditions: at 1 µM; call rule not given here.

The target of assay [3] is T2, Ephrin type-B receptor 2 (Homo sapiens). The note with it: at 10 µM.
The target in assay [4] is T3, Ephrin type-B receptor 3 (Homo sapiens) (UniProt P54753).
T3 sequence (whole entry): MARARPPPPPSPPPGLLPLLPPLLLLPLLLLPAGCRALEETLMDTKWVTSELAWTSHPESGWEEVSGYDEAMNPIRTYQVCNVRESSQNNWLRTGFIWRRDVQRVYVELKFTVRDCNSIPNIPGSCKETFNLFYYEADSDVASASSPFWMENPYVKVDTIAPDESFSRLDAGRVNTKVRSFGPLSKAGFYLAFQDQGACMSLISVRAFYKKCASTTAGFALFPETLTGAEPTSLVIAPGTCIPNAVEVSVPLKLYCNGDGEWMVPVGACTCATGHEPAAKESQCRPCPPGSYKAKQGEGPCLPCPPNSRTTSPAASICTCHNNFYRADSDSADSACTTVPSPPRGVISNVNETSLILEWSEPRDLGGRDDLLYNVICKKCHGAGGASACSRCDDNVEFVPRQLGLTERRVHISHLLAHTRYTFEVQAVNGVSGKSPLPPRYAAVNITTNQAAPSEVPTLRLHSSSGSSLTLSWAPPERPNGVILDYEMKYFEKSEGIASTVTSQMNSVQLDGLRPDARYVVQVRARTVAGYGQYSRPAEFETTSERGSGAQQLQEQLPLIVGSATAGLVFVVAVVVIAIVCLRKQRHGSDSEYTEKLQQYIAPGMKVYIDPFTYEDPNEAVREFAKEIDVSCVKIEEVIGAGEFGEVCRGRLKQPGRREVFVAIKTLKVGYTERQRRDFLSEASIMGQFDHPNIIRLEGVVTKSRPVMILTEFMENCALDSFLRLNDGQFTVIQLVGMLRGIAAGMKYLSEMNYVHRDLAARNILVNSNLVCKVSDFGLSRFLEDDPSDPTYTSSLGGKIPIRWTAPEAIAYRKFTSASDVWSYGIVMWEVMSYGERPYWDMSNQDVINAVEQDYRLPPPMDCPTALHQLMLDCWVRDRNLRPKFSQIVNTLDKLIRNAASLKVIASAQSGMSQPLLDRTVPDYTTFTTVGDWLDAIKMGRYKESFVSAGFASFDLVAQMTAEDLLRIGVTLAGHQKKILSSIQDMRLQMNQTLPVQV
Conditions: at 1 µM.

Assay [5] has as its target T3, Ephrin type-B receptor 3 (Homo sapiens). The note with it: at 10 µM.
The target in assay [6] is T4, Ephrin type-B receptor 4 (Homo sapiens) (UniProt P54760).
T4 sequence (whole entry): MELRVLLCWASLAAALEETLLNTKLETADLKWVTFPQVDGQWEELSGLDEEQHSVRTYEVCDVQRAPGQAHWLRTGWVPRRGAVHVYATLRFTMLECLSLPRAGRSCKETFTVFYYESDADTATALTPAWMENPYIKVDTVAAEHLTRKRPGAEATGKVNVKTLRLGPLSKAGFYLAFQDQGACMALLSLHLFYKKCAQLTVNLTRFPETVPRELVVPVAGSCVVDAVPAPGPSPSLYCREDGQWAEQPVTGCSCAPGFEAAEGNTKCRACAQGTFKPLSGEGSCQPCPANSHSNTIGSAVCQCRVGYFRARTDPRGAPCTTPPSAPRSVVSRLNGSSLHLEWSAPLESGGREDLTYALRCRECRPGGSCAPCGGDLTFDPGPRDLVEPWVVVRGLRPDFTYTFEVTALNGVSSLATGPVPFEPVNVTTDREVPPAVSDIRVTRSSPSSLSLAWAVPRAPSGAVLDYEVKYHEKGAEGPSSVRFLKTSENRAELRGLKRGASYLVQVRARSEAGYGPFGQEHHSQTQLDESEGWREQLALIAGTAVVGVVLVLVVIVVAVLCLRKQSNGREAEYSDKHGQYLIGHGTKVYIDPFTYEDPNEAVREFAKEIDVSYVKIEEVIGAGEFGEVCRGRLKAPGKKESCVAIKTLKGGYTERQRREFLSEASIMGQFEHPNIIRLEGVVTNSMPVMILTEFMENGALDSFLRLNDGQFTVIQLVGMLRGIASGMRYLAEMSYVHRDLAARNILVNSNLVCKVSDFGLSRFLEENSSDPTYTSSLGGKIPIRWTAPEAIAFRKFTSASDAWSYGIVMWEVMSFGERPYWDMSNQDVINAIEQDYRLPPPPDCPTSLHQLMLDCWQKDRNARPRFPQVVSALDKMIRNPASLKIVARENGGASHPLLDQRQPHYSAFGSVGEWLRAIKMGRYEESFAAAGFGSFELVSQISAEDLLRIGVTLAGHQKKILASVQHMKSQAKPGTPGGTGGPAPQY
Conditions: at 1 µM.

The target of assay [7] is T4, Ephrin type-B receptor 4 (Homo sapiens). The note with it: at 10 µM.
For assay [8], the target named is Receptor tyrosine-protein kinase erbB-4 (Homo sapiens) (UniProt Q15303). Conditions: at 1 µM.
The target is the same in assay [9]. Conditions: at 10 µM.
Assay [10] deals with Focal adhesion kinase 1 (Homo sapiens) (UniProt Q05397). The note with it: at 1 µM.

The residual activity is the signal under treatment as a percentage of the control signal.

Chain of Receptor tyrosine-protein kinase erbB-4 (Homo sapiens) (Q15303 whole entry): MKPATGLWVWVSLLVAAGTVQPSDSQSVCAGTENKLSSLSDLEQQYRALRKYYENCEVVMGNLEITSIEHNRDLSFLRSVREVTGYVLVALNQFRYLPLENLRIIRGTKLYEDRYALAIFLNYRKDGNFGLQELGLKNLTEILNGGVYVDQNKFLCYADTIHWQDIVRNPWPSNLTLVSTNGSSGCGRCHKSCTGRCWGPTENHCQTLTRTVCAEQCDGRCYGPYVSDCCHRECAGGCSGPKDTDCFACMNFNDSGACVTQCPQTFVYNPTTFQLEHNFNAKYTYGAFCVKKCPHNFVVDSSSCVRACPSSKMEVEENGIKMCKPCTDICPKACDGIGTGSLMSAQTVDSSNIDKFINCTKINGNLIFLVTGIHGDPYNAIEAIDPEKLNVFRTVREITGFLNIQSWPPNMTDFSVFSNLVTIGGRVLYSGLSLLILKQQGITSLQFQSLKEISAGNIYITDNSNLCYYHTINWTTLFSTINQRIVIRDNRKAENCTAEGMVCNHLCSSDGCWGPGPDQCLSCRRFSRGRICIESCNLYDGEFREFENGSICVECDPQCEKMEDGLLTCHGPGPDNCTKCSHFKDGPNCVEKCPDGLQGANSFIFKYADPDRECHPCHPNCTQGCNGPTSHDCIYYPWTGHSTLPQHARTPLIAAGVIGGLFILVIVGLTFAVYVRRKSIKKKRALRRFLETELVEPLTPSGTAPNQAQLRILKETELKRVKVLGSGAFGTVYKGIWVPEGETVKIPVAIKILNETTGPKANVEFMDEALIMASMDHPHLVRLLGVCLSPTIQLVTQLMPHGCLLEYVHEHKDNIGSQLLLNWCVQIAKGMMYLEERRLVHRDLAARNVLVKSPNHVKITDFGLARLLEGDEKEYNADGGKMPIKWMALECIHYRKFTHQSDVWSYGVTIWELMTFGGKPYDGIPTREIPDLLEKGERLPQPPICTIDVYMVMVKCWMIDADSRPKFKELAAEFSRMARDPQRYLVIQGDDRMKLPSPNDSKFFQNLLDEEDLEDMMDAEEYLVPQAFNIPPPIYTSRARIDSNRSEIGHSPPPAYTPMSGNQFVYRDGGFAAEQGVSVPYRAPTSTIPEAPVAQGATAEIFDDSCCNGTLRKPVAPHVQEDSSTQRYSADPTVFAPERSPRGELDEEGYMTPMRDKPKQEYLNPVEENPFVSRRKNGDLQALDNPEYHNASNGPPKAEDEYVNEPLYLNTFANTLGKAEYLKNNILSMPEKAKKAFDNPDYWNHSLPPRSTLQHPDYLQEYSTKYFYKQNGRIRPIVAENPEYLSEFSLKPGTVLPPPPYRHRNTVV
Chain of Focal adhesion kinase 1 (Homo sapiens) (Q05397 2-1052 limits assumed): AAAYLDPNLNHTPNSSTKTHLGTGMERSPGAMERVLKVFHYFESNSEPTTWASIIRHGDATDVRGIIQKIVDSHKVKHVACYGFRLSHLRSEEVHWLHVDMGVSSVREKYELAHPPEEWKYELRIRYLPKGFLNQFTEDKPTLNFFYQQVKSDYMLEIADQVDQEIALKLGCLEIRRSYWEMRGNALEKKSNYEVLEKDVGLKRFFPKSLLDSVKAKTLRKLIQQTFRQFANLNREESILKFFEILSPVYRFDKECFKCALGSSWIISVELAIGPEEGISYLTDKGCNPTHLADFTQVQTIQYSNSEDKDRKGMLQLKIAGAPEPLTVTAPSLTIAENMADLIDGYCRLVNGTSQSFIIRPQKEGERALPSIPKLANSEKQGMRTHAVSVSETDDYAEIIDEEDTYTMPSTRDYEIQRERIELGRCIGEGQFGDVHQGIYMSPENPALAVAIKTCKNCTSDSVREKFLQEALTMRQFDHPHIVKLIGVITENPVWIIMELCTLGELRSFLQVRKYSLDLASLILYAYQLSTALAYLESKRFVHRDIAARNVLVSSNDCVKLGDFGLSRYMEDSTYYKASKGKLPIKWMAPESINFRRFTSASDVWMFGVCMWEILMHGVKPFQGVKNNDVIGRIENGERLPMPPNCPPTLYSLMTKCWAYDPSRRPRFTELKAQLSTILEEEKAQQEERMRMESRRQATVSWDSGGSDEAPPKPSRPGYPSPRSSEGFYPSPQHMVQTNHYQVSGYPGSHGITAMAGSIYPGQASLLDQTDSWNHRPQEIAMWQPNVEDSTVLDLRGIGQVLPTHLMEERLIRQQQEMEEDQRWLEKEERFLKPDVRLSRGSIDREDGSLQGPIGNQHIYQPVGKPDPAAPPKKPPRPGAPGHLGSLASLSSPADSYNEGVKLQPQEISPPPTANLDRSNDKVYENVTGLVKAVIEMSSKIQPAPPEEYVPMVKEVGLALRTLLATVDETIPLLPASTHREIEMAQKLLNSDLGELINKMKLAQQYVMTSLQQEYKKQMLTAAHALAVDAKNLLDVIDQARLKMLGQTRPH

In the case of `Cc1nc(-c2ccccc2)c(-c2ccncc2)o1`, the residual activity in assay [1] is 55%; in assay [2] it was 36%; in assay [3], 31%; in assay [4] it was 126% (inactive); in assay [5] it was 107%; in assay [6], 105%. The residual activity in [7] came out at 79%; in assay [8] it was 118%; in [9] it was 110%; in [10] it was 111%.

The values above are taken from ChEMBL document CHEMBL2218924, “A broad activity screen in support of a chemogenomic map for kinase signalling research and drug discovery” (Biochem J, 2013).
